Measurements taken from PubChem BioAssay AID1645857 (Buhrlage Lab, Dana-Farber Cancer Institute and Novartis …, 2021).
In all, about 47,000 compounds went through this assay and about 1,400 (3%) were called active. Cut-off read from the data, not from the text of the source: active = inhibition above about 30%; inactive = the rest. The sample as a whole holds a higher share of actives than the screen did.

Each compound was assayed against Ubiquitin carboxyl-terminal hydrolase 28 (Homo sapiens) (UniProt Q96RU2) (assay: blocks human USP28 ubiquitin-rhodamine cleavage (AID 1645857)). Conditions: purified USP28, Ub-rhodamine cleavage fluorescence, 30 min; at 25 µM; active compounds read high.
Ubiquitin carboxyl-terminal hydrolase 28 (Homo sapiens), sequence (Q96RU2 whole entry, looked up): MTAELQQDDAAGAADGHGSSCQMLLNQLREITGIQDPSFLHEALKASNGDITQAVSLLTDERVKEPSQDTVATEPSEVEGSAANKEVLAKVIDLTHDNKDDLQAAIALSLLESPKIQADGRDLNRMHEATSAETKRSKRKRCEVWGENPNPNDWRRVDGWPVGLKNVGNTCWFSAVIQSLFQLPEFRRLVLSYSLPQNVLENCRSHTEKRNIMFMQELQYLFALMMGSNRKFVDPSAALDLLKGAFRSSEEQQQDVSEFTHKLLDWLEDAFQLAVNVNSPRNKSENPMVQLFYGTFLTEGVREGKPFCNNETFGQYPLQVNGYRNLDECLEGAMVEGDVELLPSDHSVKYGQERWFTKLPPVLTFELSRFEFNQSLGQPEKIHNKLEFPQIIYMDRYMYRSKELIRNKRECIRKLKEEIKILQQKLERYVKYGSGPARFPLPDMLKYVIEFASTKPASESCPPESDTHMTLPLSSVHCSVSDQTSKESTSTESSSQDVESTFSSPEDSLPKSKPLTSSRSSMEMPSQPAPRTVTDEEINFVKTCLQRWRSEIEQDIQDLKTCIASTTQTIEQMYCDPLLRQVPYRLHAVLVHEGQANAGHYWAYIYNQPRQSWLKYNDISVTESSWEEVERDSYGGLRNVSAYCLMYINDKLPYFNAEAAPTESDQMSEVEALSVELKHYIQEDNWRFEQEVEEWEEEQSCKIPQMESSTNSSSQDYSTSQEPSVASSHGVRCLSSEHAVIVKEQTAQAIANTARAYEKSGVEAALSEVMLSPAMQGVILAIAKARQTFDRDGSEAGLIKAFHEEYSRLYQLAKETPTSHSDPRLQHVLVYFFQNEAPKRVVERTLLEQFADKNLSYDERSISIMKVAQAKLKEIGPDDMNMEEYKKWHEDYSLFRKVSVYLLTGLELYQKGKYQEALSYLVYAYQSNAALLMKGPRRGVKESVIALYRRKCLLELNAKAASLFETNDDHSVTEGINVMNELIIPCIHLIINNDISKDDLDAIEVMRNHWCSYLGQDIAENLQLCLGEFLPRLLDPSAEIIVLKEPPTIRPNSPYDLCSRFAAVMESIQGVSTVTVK

SMILES	inhibition
CC(C)Cc1cc(-c2nn3c(-c4ccccc4Cl)nnc3s2)n[nH]1	30.4% (active)
CCOC(=O)c1cnn(-c2ccc(C(=O)Nc3ccc(C(C)=O)cc3)cn2)c1N	-5.3% (inactive)
Cc1ccccc1NC(=O)Cc1csc2nc(-c3ccc(F)cc3)cn12	37.7% (active)
CC(NS(=O)(=O)c1ccc2c(c1)SCC(=O)N2)c1ccccc1 (centres undefined)	13% (inactive)
Cc1cc(F)ccc1NC(=O)Cc1n[nH]c(Cc2ccccc2)n1	-17.7% (inactive)
CN1C(=O)[C@H](Cc2ccccc2)N(C)C(=O)[C@@H]2[C@H]1CCN2C(=O)Nc1cccc(C#N)c1	-9.42% (inactive)
O=C(Cc1cccc2ccccc12)Nc1nc2ccc(F)cc2s1	55.7% (active)
CCc1nnc(C2CCN(C(=O)c3ccc(F)cc3F)CC2)s1	-5.47% (inactive)
O=C(NCc1cccnc1)C1CCN(c2cnc(N3CCCCCC3)nc2)CC1	60.9% (active)
COc1ccccc1N1C(=O)c2ccccc2N2C(=O)c3ccccc3C12 (centres undefined)	6.01% (inactive)
CCOc1ccc(Nc2nc(O)c(CC(=O)Nc3cccc(C)c3)s2)cc1	27.4% (inactive)
O=C(COC(=O)C1CCN(S(=O)(=O)c2c(Cl)cccc2Cl)CC1)Nc1ccc2c(c1)CCC2	15.4% (inactive)
O=C(NCCc1ccccc1)c1ccc2c(=O)nc3c(-c4ccccc4F)n[nH]n3c2c1	-8.97% (inactive)
O=C(Nc1nnc(-c2cccc([N+](=O)[O-])c2)o1)C1CCN(S(=O)(=O)c2ccc3c(c2)CCC3)CC1	46.2% (active)
CCCOc1ccc(NC(=O)c2ccc(Br)cc2)c2cccnc12	-10.2% (inactive)
Cc1noc(CNC(=O)c2cc(-c3ccco3)on2)n1	-29.2% (inactive)
Cc1c(-c2nn3c(-c4ccco4)nnc3s2)cccc1[N+](=O)[O-]	33.6% (active)
COc1ccc(NC(=O)C2=C(C)Nc3ncnn3C2c2cccc(OCc3ccc(F)cc3)c2)c(OC)c1 (centres undefined)	46.2% (active)
CCOc1ccccc1OC(=O)c1cc(-c2cc(OC)c(OC)c(OC)c2)nc2ccccc12	-10% (inactive)
COc1cc(NC(=O)c2noc3c2CCc2sccc2-3)cc(OC)c1	43.6% (active)
O=S(=O)(c1ccc(Cl)cc1)N1CCc2nc[nH]c2C1	-11.8% (inactive)
O=C(c1ccc[nH]1)N1CCCn2c(nc(Cn3ccnc3)cc2=O)C1	12.3% (inactive)
Cc1ccc(NC(=O)CSc2nnc(-c3cnccn3)n2Cc2ccco2)cc1C	-1.17% (inactive)

SMILES	inhibition
O=C(/C=C/c1ccc(Cl)cc1)Nc1ccc2c(c1)OCCO2	35.4% (active)
CC(C)NC(=O)c1nc(Cn2c(C(F)F)nc3ccccc32)no1	5.94% (inactive)
O=C(COc1ccc2ccccc2c1)NCc1nnnn1-c1ccc(Cl)cc1	30.4% (active)
Cc1cccc(S(=O)(=O)NCCc2cn(C)c3ncccc23)c1	-5.33% (inactive)
CCOc1ccc2nc3sc(C(=O)N4CCCC4)c(N)c3cc2c1	-2.52% (inactive)
Cn1cc(-c2nc(C(=O)Nc3ccc(F)cc3)cs2)c2cccnc21	21.1% (inactive)
CN1CCc2onc(-c3cccc(CN)c3)c2C1=O	11.5% (inactive)
Cc1ccccc1Nc1nc(N)nc(CSc2ccccc2)n1	-0.136% (inactive)
O=C(CC1CCCC1)N1CCCC(n2c(=O)[nH]c3cncnc32)C1 (centres undefined)	-14.3% (inactive)
Cc1cc(N)nc2c1c(C)nn2-c1ncc(C(F)(F)F)cc1Cl	-20.8% (inactive)
COc1cc(OC)cc(C(=O)Nc2ccc(S(=O)(=O)Nc3cc(C)on3)cc2)c1	12.8% (inactive)
O=c1[nH]oc(O)c1-c1ncc(C(F)(F)F)cc1Cl	8.59% (inactive)
Cc1ccc(-n2cc(-c3noc(C(=O)Nc4ccc(F)cc4C)n3)nn2)cc1	13.4% (inactive)
Cc1nc2ccccc2c(=O)n1CC(=O)N1CCCc2ccccc21	6.83% (inactive)
COc1ccc(NC(=O)CCC(=O)c2ccc3c(c2)OCCO3)cc1S(=O)(=O)Nc1ccc(Cl)cc1	16.3% (inactive)
CC1CCc2c(sc3ncnc(OCc4cccc([N+](=O)[O-])c4)c23)C1 (centres undefined)	94.8% (active)
CCCCn1c(=O)c(CCC(=O)OCC(=O)Nc2ccc(C)c(Cl)c2)nc2ccccc21	-33.9% (inactive)
O=C(c1ccccc1)N1CCC2(CC1)OCCCO2	4.41% (inactive)
O=C(CCc1nnc2ccc(N3CCOCC3)nn12)N1CCC(Cc2ccccc2)CC1	3.03% (inactive)
CCCCNC(=O)Cc1csc(COc2ccc(C)cc2)n1	2.41% (inactive)
CCOC(=O)c1cc2c(ccn2C)n1CC(=O)Nc1ccc2c(c1)OCCO2	-34.6% (inactive)
C=C1Nc2ccccc2C(=O)N1c1cccc(NC(=O)Cc2ccc(F)cc2)c1	2.69% (inactive)
CN(C)c1cccc(C2CN(C(=O)c3ccc4n[nH]nc4c3)CCO2)n1 (centres undefined)	8.99% (inactive)

SMILES	inhibition
Cc1ccc(-c2ncc(C(=O)Nc3ccccc3C)c(-c3ccncc3)n2)cc1	-83.7% (inactive)
CCOc1ccccc1-c1nc(-c2nnn(Cc3ccccc3)c2C)no1	41.4% (active)
CCCN(CCC)CCNS(=O)(=O)c1ccc2c(c1)NC(=O)CCS2	-7.06% (inactive)
Cc1cc(C)n2c(SCC(=O)Nc3cc(C(C)(C)C)nn3-c3ccccc3)nnc2n1	6.69% (inactive)
COc1cccc(NC(=O)C(C#N)C(=O)C2CC2c2cccc(C)c2)c1 (centres undefined)	26.5% (inactive)
CC(C)(C)c1ccc(C(=O)Nc2cccc(-c3nc4ncccc4o3)c2)cc1	2.33% (inactive)
CC1CCN(S(=O)(=O)N2CCCC(C(=O)NC3CCN(Cc4ccccc4)CC3)C2)CC1 (centres undefined)	-8.49% (inactive)
c1coc(CNc2nc(Nc3cccc4ccccc34)nc3ccccc23)c1	43.7% (active)
O=C(NCc1ccc2c(c1)OCO2)c1cncc(NS(=O)(=O)c2ccc3c(c2)OCCO3)c1	4.62% (inactive)
COc1ccccc1-c1ccc2nnc(SCC(=O)Nc3ccc4c(c3)OCCO4)n2n1	3.38% (inactive)
COc1ccccc1NC(=O)Nc1ccc(CCc2nc3ccccc3[nH]2)cc1	-8.19% (inactive)
O=C(Cn1cc(C(F)(F)F)ccc1=O)Nc1ccc2c(c1)OCCO2	15.1% (inactive)
O=C(O)c1cc(-c2ccc(-c3ccccc3F)o2)nc2ccc(F)cc12	-179% (inactive)
COC(=O)COc1cccc2c(=O)n(CC(=O)N3CCc4ccccc43)ccc12	36% (active)
COc1ccc(C)cc1NC(=O)Cn1c(=O)nc(N(C)c2ccccc2)c2ccccc21	20.4% (inactive)
Cc1ccc(Nc2nc(O)c(CC(=O)Nc3ccc(C(C)C)cc3)s2)cc1C	-1.13% (inactive)
CC(C)(C)c1ccc(/C=C/C(=O)NCCCn2ccnc2)cc1	-4.88% (inactive)
COC(=O)c1cc2c(ccn2C)n1CC(=O)NC1CCCC1	-250% (inactive)
Fc1cccc(Nc2nc(-c3ccncc3)nc3c2CCC3)c1	5.32% (inactive)
Cc1cc(C)n(CC2CCCCN2CC(=O)NC2(C#N)CCCC2)n1 (centres undefined)	0.626% (inactive)
CC(C)CN1[C@H]2CCN(C(=O)c3cnccn3)CC[C@@H]2Oc2ccccc2S1(=O)=O	-3.97% (inactive)
O=C(Cn1cnc2c(sc3ccccc32)c1=O)Nc1ccc2c(c1)OCCO2	38.1% (active)
COc1ccc(NS(=O)(=O)c2cc(NC(=O)/C=C/c3cccc(OC)c3)ccc2OC)cc1	19.1% (inactive)

SMILES	inhibition
COc1ccc(CCNC(=O)c2ccc3ccccc3c2)cc1OC	54.7% (active)
CC(=O)C(CC(=O)N1CCCC1)C(=O)Nc1ccc(Cl)cc1 (centres undefined)	8.14% (inactive)
Cc1nn(-c2ccccc2)c(C)c1S(=O)(=O)N1CCN(c2ccccn2)CC1	-7.5% (inactive)
COc1ccc(/C=C/C(=O)Nc2ccc3c(c2)OCCO3)cc1Br	76.8% (active)
CC(C)(C)C(=O)Nc1ccc(C(=O)Nc2ccc(O)cc2C(=O)O)cc1	13.9% (inactive)
CC1=C(C(=O)Nc2ccc(C)cc2C)C(c2cccs2)n2c(nc3ccccc32)N1 (centres undefined)	6.45% (inactive)
O=C(Cn1cccc(-c2nc(-c3ccccc3)no2)c1=O)Nc1ccccc1F	6.71% (inactive)
CNc1cccc(C2CN(C(=O)c3cnn4cccnc34)CCO2)n1 (centres undefined)	-3.02% (inactive)
O=C(COc1ccccc1)Nc1cnc(-c2cccc(Cl)c2)nc1	0.526% (inactive)
Clc1ccc(C2NC3=NCN(Cc4ccco4)CN3c3nc4ccccc4n32)cc1 (centres undefined)	32.7% (active)
CCc1nc2ccc(C(=O)Nc3nc(-c4ccc5c(c4)CCN5C(=O)c4ccc(C)cc4)c(C)s3)cc2nc1CC	-7.6% (inactive)
CCCCCCCCCCC(C)C1CC(=O)NC(C(C)O)C(=O)NC(C)C(=O)NC(C)C(=O)NC(CCC(N)=O)C(=O)NC(Cc2ccc(O)cc2)C(=O)NC(C(C)CC)C(=O)O1 (centres undefined)	-4.03% (inactive)
O=C1COc2ccccc2N1Cc1noc(-c2ccccc2)n1	72.3% (active)
CC1CCN(c2ccc(C(=O)NCc3ccc(F)cc3)cc2[N+](=O)[O-])CC1	0.654% (inactive)
CC1CCCCN1Cc1nc2c([nH]1)c(=O)n(C)c(=O)n2C (centres undefined)	-0.186% (inactive)
Cc1ccc(Cn2c(C(=O)O)c(CNC(C)CCc3ccccc3)c3ccccc32)cc1 (centres undefined)	32.3% (active)
CCOc1ccccc1C1c2[nH]c3ccccc3c2C[C@H]2C(=O)N(CCCc3ccccc3)CC(=O)N12 (some centres undefined)	-32.1% (inactive)
COc1ccc(N(CC(=O)N2CCc3ccccc32)S(=O)(=O)c2ccccc2)cc1	-2% (inactive)
COc1ccc(Oc2nc(C)c(-c3ccccc3)cc2C#N)cc1	13.9% (inactive)
O=C(c1ccccn1)N1CCn2nc(-c3ccc4ccccc4c3)cc2C1	1.7% (inactive)
